Assay results from PubChem BioAssay (NCI).
The panel holds about 79,000 compounds, 15% with a hit somewhere; the sample as a whole holds those more often. Rule as the data show it: active = growth inhibition above about 70%; inactive = the rest.

Tests used:
[1] = NCI Yeast Anticancer Drug Screen. Data for the rad50 strain (AID 155);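 also: 0% = growth of vehicle-only cultures of the same strain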; details: S. cerevisiae rad50 strain growth inhibition; at 50.0 µM; active compounds read high
Procedure, shortened: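 Relative growth inhibition (compound vs vehicle) was measured in yeast with a defined repair-gene alteration.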

[2] = NCI Yeast Anticancer Drug Screen. Data for the mec2-1 strain (AID 157); details: S. cerevisiae mec2-1 strain, at 50.0 µM, active compounds read high
Procedure, shortened: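 Readout is yeast growth inhibition, normalised to vehicle-treated controls, in the mec2-1 strain exposed to compound.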

[3] = NCI Yeast Anticancer Drug Screen. Data for the sgs1 mgt1 strain (AID 161);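 also: 0% = growth of cultures given vehicle only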; details: S. cerevisiae sgs1 mgt1 strain, at 50.0 µM, active compounds read high
Procedure, shortened: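 Percent growth inhibition was derived by comparing compound-exposed mutant yeast with vehicle-exposed cultures. The strain carries alterations in DNA damage repair.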

[4] = NCI Yeast Anticancer Drug Screen. Data for the cln2 rad14 strain (AID 165);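 also: 0% = growth equal to vehicle treated cultures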; details: S. cerevisiae cln2 rad14 strain, at 50.0 µM, active compounds read high
Procedure, shortened: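 Relative to vehicle controls, growth inhibition of compound-treated cln2 rad14 yeast was recorded.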

[5] = NCI Yeast Anticancer Drug Screen. Data for the bub3 strain (AID 167); details: S. cerevisiae bub3 mutant strain, at 50.0 µM, active compounds read high
Procedure, shortened: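 Screening used yeast with an engineered genetic alteration affecting cell cycle control. Compound-exposed cultures were compared with vehicle cultures, and reduced growth was taken as inhibition.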

[6] = NCI Yeast Anticancer Drug Screen. Data for the mlh1 rad18 strain (AID 175); details: S. cerevisiae mlh1 rad18 strain growth inhibition; at 50.0 µM; active compounds read high
Procedure, shortened: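 Test agents were incubated with a yeast strain of defined genotype (DNA damage repair defect). Inhibition of growth was derived by comparison with vehicle-exposed cultures.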

Measured: growth inhibition

O=C1CC2(C(=O)N1CN1CCOCC1)c1ccccc1-c1ccccc12
inactive: [1] -7.55% | [2] -4.5% | [3] 15.6% | [4] 3.7% | [5] 4.05% | [6] -11.1%

CC(C)CC(O)(CC(C)C)C(CCC(=O)Nc1ccccc1)C(=O)Nc1ccccc1 (centres undefined)
inactive: [1] 26.1% | [2] 11.9% | [3] 1.9% | [4] -52.1% | [5] -8.5% | [6] 7.6%

CCOC(=O)CN1CN(CCc2ccccc2)CC(C)(C)C1OCC (centres undefined)
inactive: [1] 37.1% | [2] 31.6% | [3] 43.4% | [4] 20.6% | [5] 41.2% | [6] 39.5%

ONc1ccccc1
inactive: [1] 15.3% | [2] 6.1% | [3] 11.8% | [4] 16.7% | [5] 28.1% | [6] 16.6%

CCCCC(=O)N/N=C/c1ccccc1OCC
inactive: [1] -7% | [2] 0.05% | [3] 0.6% | [4] -3.3% | [5] -9.9% | [6] -7.6%

CC(C)C(Nc1ncnc2nc[nH]c12)C(=O)O (centres undefined)
inactive: [1] -25.6% | [2] -15.2% | [3] -6.65% | [4] -35.2% | [5] -23.2% | [6] -16.9%

CCCCOC(=O)C(N)Cc1ccccc1 (centres undefined)
inactive: [1] -20.4% | [2] -2.3% | [3] -5.65% | [4] -44.5% | [5] 23.6% | [6] -22.2%

NCC1(N2CCOCC2)C2CCCC21CNc1ccccc1 (centres undefined)
inactive: [1] -37.2% | [2] -46.1% | [3] -16% | [4] -4.65% | [5] -35.1% | [6] -21%

COc1cccc2c1C(=O)c1c(O)c3c(c(O)c1C2=O)C[C@@](O)(C(C)=O)CC3S(=O)(=O)O (some centres undefined)
inactive: [1] -14% | [2] -7.45% | [3] -24.4% | [4] -8.85% | [5] -14.9% | [6] 9.7%

NC(=O)C(CO)NC(=O)c1ccc[n+](Cc2ccccc2)c1 (centres undefined)
inactive: [1] 5.3% | [2] -1.6% | [3] -1.2% | [4] -4.5% | [5] 0.15% | [6] 27.9%

NC(=O)N=C(NC(N)=O)NC(N)=O
inactive: [1] -17.1% | [2] -21.5% | [3] -10.2% | [4] -18.3% | [5] -6.85% | [6] -17.1%

O=c1c(SCc2ccc(Cl)cc2Cl)c(SCc2ccc(Cl)cc2Cl)cnn1-c1ccccc1
inactive: [1] 16.8% | [2] -1.4% | [3] 7.3% | [4] 23.9% | [5] 1.05% | [6] 4.05%

OC1[C@H](O)CN(OCc2ccccc2)C[C@@H]1O (some centres undefined)
inactive: [1] -13.9% | [2] -2.4% | [3] -15.1% | [4] -20.4% | [5] 7.85% | [6] -18.4%

CC(CN1CCCCC1)SSC(C)CN1CCCCC1 (centres undefined)
inactive: [1] 41.8% | [2] 14.9% | [3] 27% | [4] -29.1% | [5] 11.5% | [6] 44.2%

Nc1ccc2ccccc2c1N=Nc1ccc(/C=C/c2ccc(N=Nc3c(N)ccc4ccccc34)cc2S(=O)(=O)O)c(S(=O)(=O)O)c1
inactive: [1] 23.4% | [2] 18.2% | [3] 62% | [4] 7.1% | [5] 31.9% | [6] 53.4%

O=C(/C=N\O)c1ccncc1
inactive: [1] -13.8% | [2] -16.9% | [3] -30.8% | [4] -16.1% | [5] -8.65% | [6] -35.7%

COc1ccccc1C1CC(c2ccccc2)=Nc2ccccc2S1 (centres undefined)
inactive: [1] -3.95% | [2] -45.2% | [3] 1.25% | [4] 5.95% | [5] -30.8% | [6] -1.05%

CC1(C)CC23C4COC(=O)C2CCC1C3CC4=O (centres undefined)
inactive: [1] -7.25% | [2] -18.1% | [3] 20.4% | [4] -0.7% | [5] -0.25% | [6] -21.4%

O=C1C2CCCC3CCCC(C(=O)N1NC1CCCCC1)C32 (centres undefined)
inactive: [1] 39.4% | [2] 28.6% | [3] 27.9% | [4] 29.7% | [5] 53.4% | [6] 49%

CC(C)c1ccccc1N1C(=O)CC(Sc2ccccc2N)C1=O (centres undefined)
inactive: [1] -5.45% | [2] -12.8% | [3] -9.25% | [4] -28.6% | [5] 0.15% | [6] 3.8%

C/C(=N/NC(N)=S)c1ccc2ccccc2c1
inactive: [1] 17.4% | [2] 17.1% | [3] 43.8% | [4] 17.2% | [5] 28.9% | [6] 29.4%

c1ccc2c(c1)ncc1cc3c(cc12)[nH]c1ccccc13
inactive: [1] 40.9% | [2] 7.5% | [3] 16.6% | [4] -11.1% | [5] -10.4% | [6] 26.6%

C/C(C/C(C)=N/C(N)=S)=N\C(N)=S
inactive: [1] -37.5% | [2] -23.1% | [3] -15.8% | [4] -12.4% | [5] 0.15% | [6] -13.5%

C[N+](C)(C)C(C1=CCCC1=O)c1ccccc1 (centres undefined)
inactive: [1] 50% | [2] 43.3% | [3] 3.7% | [4] 26.9% | [5] 30.3% | [6] 43.6%

O=C(O)COc1ccc(/C=C2\SC(=S)NC2=O)cc1
inactive: [1] -3.9% | [2] -8.3% | [3] 1.6% | [4] -36.5% | [5] 18.9% | [6] -12.2%

COC(=O)C1=CO[C@@H](O)[C@@H]2C(C)OC(=O)C[C@H]12 (some centres undefined)
inactive: [1] -8.5% | [2] -28.3% | [3] -6.9% | [4] 3.2% | [5] -10.8% | [6] -15.2%

CCSc1[nH]c2nc[nH]c(=O)c2c1C#N
inactive: [1] -8.1% | [2] 21.2% | [3] -32.5% | [4] -17.8% | [5] 0.45% | [6] -8.4%

[O-][N+]1=CCCC1
inactive: [1] 4.4% | [2] -13.9% | [3] -0.65% | [4] -5.5% | [5] -0.2% | [6] -16.4%

CC/C(=N/NC(=O)c1ccccc1)c1ccccc1
inactive: [1] -18.9% | [2] 9.5% | [3] 8.7% | [4] -19.4% | [5] 8.5% | [6] -17.7%

CC(=O)c1ccccc1NS(=O)(=O)c1ccc2nc(C)n(NS(=O)(=O)c3ccccc3C(C)=O)c(=O)c2c1
inactive: [1] 43.5% | [2] 19.6% | [3] -5.25% | [4] 7.2% | [5] 4.55% | [6] 28.6%

CC1CCC(=O)N1C (centres undefined)
inactive: [1] -19.1% | [2] -1.35% | [3] -16.1% | [4] -21.6% | [5] -0.45% | [6] -9.5%

O=C(CN(c1ccc(S(=O)(=O)O)cc1)c1ccc(S(=O)(=O)O)cc1)Nn1cnc2ccc(S(=O)(=O)N(c3ccc(S(=O)(=O)O)cc3)c3ccc(S(=O)(=O)O)cc3)cc2c1=O
inactive: [1] 29.1% | [2] 6.15% | [3] 31.2% | [4] 19.2% | [5] 26% | [6] 34.1%

Cc1cccc[n+]1CC(=O)c1ccc(Cl)cc1
inactive: [1] -8.05% | [2] 3.25% | [3] 1.05% | [4] -44.8% | [5] -4% | [6] 3.65%

Nc1c(-c2ccccc2[N+](=O)[O-])nc2ccccn12
inactive: [1] -16.1% | [2] -43.5% | [3] -49.3% | [4] -2.15% | [5] -19.2% | [6] -21.1%

CCOC(=O)C(=O)Cc1ccccn1
inactive: [1] -0.7% | [2] -6.55% | [3] -6.5% | [4] -16.3% | [5] 8.85% | [6] -13.2%

CC1c2ccccc2Cn2cc3c(c21)C(=O)c1cccc(OP(=O)(O)OCc2ccccc2)c1C3=O (centres undefined)
inactive: [1] 2.2% | [2] 12.6% | [3] 13.1% | [4] 3.45% | [5] 5.1% | [6] 11.9%

CCOC(=O)Cc1cccnc1N
inactive: [1] -3.15% | [2] -9.45% | [3] -19.9% | [4] -3.9% | [5] 1% | [6] -2.25%

CCC1(O)CC2CN(CCc3c([nH]c4ccccc34)C(C(=O)OC)(c3cc4c(cc3OC)N(C)C3C(O)(C(=O)NCCSSCCNC(=O)C5(O)C(O)C6(CC)C=CCN7CCC8(c9cc(C%10(C(=O)OC)CC%11CN(CCc%12c%10[nH]c%10ccccc%12%10)CC(O)(CC)C%11)c(OC)cc9N(C)C58)C76)C(O)C5(CC)C=CCN6CCC43C65)C2)C1 (centres undefined)
inactive: [1] 23.4% | [2] 11.4% | [3] 24.9% | [4] 42.8% | [5] 40.1% | [6] 37.6%

CCOc1ccc(NC(=O)C2=C(C)NC(C)=C(C(=O)Nc3ccc(OCC)cc3)C2c2ccccc2)cc1
inactive: [1] -22.9% | [2] -7.4% | [3] -20.9% | [4] -17.1% | [5] -16.2% | [6] -18.2%
